High-throughput results deposited in PubChem BioAssay by Johns Hopkins Ion Channel Center.
KCNQ2 block = rat KCNQ2 potassium channel inhibitors, primary screen, cell-based, CHO-K1, FluxOR thallium flux, B-score | 20 min; hits give low values | B-score at 10 µM | 310,000 tested, 1.1% active | AID 2156, 2009;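 active means fluorescence ratio B-score at most minus 3 library SDs, with starting brightness B-score within 2 library SDs, cut at about -5.5 in these data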
KCNQ2 pot = potentiators of rat KCNQ2 potassium channel. Potassium voltage-gated channel subfamily KQT member 2 (Rattus norvegicus), O88943. CHO-K1 KCNQ2, FluxOR thallium flux fluorescence; hits give high values. B-score at 10 µM. 310,000 tested, 0.54% active;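 active means fluorescence ratio B-score at least 3 SD of library B-scores, with initial fluorescence B-score within 3 of them, cut at about 5.3 in these data; same plate scores as AID 2156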;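 further: B-score of peak minus minimum over baseline fluorescence ratio after K+ and Tl+ stimulus; positive B-score means potentiation of KCNQ2 with more thallium influx and brighter signal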
Kir21 conf inh = mouse Kir2.1 channel blockers, retest, confirmation, cell-based, FluxOR thallium flux, duplicate; Kir2.1-expressing cells, FluxOR thallium flux fluorescence; hits give low values; 2,300 tested, 41% active; Tl flux remaining, % of negative control (hits give low values), % at 10 µM; shares compounds with KCNQ2 pot;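 active means Primary-screen hit whose thallium flux fell at least 3 control SD below untreated wells in both duplicates, with normal baseline fluorescence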;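 further: 0% = blank wells without stimulus and 100% = stimulated no-compound controls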
HEK293 ctr = counter-screen for Kir2.1 inhibitors: effect in parental HEK293 cells. AID 2105. shares compounds with KCNQ2 pot. 2,300 tested, 19% active. FluxOR signal as % of negative control (100 = no effect), % at 10 µM. FluxOR thallium flux fluorescence; 0% = unstimulated blank wells;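 active means dye signal at least 3 control SD above or below untreated wells in both duplicates, raw fluorescence within 3, either direction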;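 further: percent is based on the flux ratio of peak minus minimum fluorescence over baseline F0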
CHO-K1 Tl ctr = nonspecific thallium flux increase in parental CHO-K1, confirmation, counter-screen for KCNQ2 potentiator project, cell-based, FluxOR thallium flux, duplicate | 1,200 tested, 43% active | shares compounds with KCNQ2 pot | activity increase over 3SD of controls, % at 10 µM | parental CHO-K1 cells, FluxOR thallium flux fluorescence; zero = vehicle mean+3SD, 100% = vehicle-minus-blank window;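 active means signal rise of at least 3 SD above the untreated control mean, in both duplicate wells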;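 further: counter screen of KCNQ2 potentiator hits so any rise reflects channel-independent effects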
KCNQ1 sel pot = human KCNQ1 channel potentiation off-target, confirmation, selectivity assay for KCNQ2 potentiator project, cell-based, CHO, FluxOR thallium flux | AID 2283, 2010 | CHO KCNQ1 stable, FluxOR thallium flux fluorescence; beyond 3SD, as % of vehicle-control signal | 1,200 tested, 28% active | shares compounds with KCNQ2 pot | activation over 3SD threshold, % at 10 µM;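 active means fluorescence ratio rise of at least 3 SD of vehicle wells above their mean, in both replicate wells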;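 further: 0% = vehicle mean plus 3 SD and 100% = vehicle minus unstimulated blank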
KCNQ2 pot conf = rat KCNQ2 channel potentiators, confirmation, cell-based, CHO, FluxOR thallium flux, duplicate | AID 2287, 2010 | 1,200 tested, 68% active | shares compounds with KCNQ2 pot | CHO-KCNQ2 cells, FluxOR thallium flux fluorescence | potentiation, less the hit threshold, % at 10 µM;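 active means fluorescence ratio rising 3 SD or more over the vehicle control mean in both replicates, plus primary screen hit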;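 further: peak minus minimum thallium fluorescence divided by baseline after K/Tl stimulus; 0% = vehicle mean plus 3 SD and 100% = vehicle minus unstimulated blank difference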
Kir21 spec = mouse Kir2.1 channel activation off-target, confirmation, selectivity assay for KCNQ2 potentiator project, cell-based, HEK293, FluxOR thallium flux | shares compounds with KCNQ2 pot | HEK293 Kir2.1, FluxOR thallium flux fluorescence | activity over 3SD threshold, % at 10 µM | 1,200 tested, 2% active;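 active means fluorescence ratio rise of at least 3 SD above the vehicle-control mean, seen in both replicates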;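 further: 0% = vehicle mean plus 3 SD and 100% = vehicle minus no-stimulus blank window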
KCNQ2 W236L MoA = potentiators of retigabine-insensitive KCNQ2 W236L, mechanism study for KCNQ2 potentiator project, cell-based, rat KCNQ2 W236L, CHO, automated patch clamp; current increase over 3SD of negative controls (%), hits give high values, % at 25 µM; 940 tested, 10% active; AID 2558, 2010; shares compounds with KCNQ2 pot; automated patch clamp current;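 active means current increase at least 3 SD of the untreated controls above them in both duplicate recordings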
Target sequence (O88943 whole entry W236L, looked up): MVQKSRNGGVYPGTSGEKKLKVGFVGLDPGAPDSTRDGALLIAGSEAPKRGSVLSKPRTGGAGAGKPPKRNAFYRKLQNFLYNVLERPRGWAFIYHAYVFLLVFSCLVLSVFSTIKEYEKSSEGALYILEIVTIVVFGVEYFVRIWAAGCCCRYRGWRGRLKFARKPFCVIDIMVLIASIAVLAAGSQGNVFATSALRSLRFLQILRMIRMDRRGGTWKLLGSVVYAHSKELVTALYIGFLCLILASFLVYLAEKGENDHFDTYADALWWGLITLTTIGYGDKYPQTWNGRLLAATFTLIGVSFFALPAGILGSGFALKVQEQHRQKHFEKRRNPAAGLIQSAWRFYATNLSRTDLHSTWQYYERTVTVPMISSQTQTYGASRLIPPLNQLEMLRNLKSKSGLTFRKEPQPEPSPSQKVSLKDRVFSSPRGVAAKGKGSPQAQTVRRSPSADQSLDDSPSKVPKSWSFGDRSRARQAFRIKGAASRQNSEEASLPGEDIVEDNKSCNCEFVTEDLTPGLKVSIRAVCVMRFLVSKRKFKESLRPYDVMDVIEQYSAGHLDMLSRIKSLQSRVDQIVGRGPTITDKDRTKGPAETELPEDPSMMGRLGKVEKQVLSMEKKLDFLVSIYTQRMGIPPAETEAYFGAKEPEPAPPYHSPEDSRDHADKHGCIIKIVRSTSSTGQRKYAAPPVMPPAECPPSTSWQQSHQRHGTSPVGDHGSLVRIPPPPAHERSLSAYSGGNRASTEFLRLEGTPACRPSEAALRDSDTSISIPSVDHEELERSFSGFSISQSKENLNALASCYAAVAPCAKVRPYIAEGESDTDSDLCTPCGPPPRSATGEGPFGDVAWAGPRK
An asterisk follows results filed as active; i = inactive; . = not tested or not shown. A selection: hits, their analogues and other compounds. The true share with any hit is near 1.6%.

SMILES	KCNQ2 block	KCNQ2 pot	Kir21 conf inh	HEK293 ctr	others
CCOC(=O)C1=C(C)N(c2ccccc2)C(=O)/C1=C\c1cccs1	i	.	.	.
Cc1ccc(OCCCCNC2CCCC(C)C2C)c(C)c1 (centres undefined)	i	.	i	i
C=CCN(C)CC/C=C1\c2ccccc2CSc2ccccc21	i	.	.	.
COC(=O)c1ccc(C(=O)OC)c(NC(=O)CCc2ccc(C)o2)c1	i	0.33	.	.
CNC(=O)CSc1nnc(-c2ccncc2)n1Cc1ccccc1	i	.	.	.
COc1ccc(N2CCCCn3c2nc2c3c(=O)n(C)c(=O)n2C)cc1	i	.	.	.
CCN(c1ccccc1)S(=O)(=O)c1cc([N+](=O)[O-])ccc1N	i	5	56%*	i
CCOC(=O)c1sc(=S)n(C)c1NC(=O)c1ccccc1	i	.	.	.
CCOC(=O)C1CCN(c2nc3ccccc3n2CC(=O)c2ccccc2)CC1	i	.	.	.
CC1(C)CC(=O)C(C(C2=C(O)CC(C)(C)CC2=O)c2ccco2)C(=O)C1 (centres undefined)	i	5.4*	i	i	CHO-K1 Tl ctr=135*;KCNQ1 sel pot=-10;KCNQ2 pot conf=42*;Kir21 spec=-44;KCNQ2 W236L MoA=i
O=C(c1cc(COc2ccc(F)cc2F)on1)N1CCN(C(=O)c2ccco2)CC1	i	0.63	.	.
Cn1c(=O)oc2cc(S(=O)(=O)NCCC(=O)N3CCc4ccccc4C3)ccc21	i	.	.	.
Cc1ccc2c(CN3CCCCC3CCO)cc(=O)oc2c1 (centres undefined)	i	0.14	.	.
CCc1nc(-c2ccccc2)cc(=O)[nH]1	i	0.16	.	.
CC1(C)CC(=O)C2=C(C1)NCN(Cc1ccc3c(c1)OCO3)C2	i	1.3	.	.
Cc1ccc(CNC(=O)Nc2ccc(C)cc2)cc1	i	2.5	.	.
COc1ccc(NC(=O)Cc2ccccc2)cn1	i	.	.	.
O=C(CCS(=O)(=O)c1ccc(Br)s1)NC1CCCCCC1	i	1.2	i	70%*
O=C(Nc1nnc(-c2ccc3c(c2)CCCC3)o1)c1ccccc1	i	7.1*	i	289%*	CHO-K1 Tl ctr=-10;KCNQ1 sel pot=-14;KCNQ2 pot conf=8.6*;Kir21 spec=-26;KCNQ2 W236L MoA=i
CCCC(c1nnnn1CS(=O)(=O)c1ccc(C)cc1)N1CCN(c2ccccc2)CC1 (centres undefined)	i	0.22	.	.
O=C(O)/C=C/C(=O)N1CCN(c2cccc(Cl)c2)CC1	i	0.11	i	i
CCOC(=O)c1c(C)nc2c(c1-c1cc(OC)ccc1OC)C(=O)c1ccccc1-2	i	0.12	.	.
CCOc1cc(N2CCOCC2)c(OCC)cc1NC(=O)Cc1ccc(OC)c(OC)c1	i	.	.	.
Cc1ccc(NC(=O)c2oc3ccccc3c2C)nc1	i	0.34	.	.
CNS(=O)(=O)/C=C/c1ccccc1	i	16*	i	i	CHO-K1 Tl ctr=-4;KCNQ1 sel pot=-28;KCNQ2 pot conf=-16;Kir21 spec=-33
SMILES	KCNQ2 block	KCNQ2 pot	Kir21 conf inh	HEK293 ctr	others
COc1ccc(N2C(=O)CSC2c2cccc(OC)c2OC)cc1 (centres undefined)	i	0.05	.	.
O=C(CCSCc1ccccc1F)N1CCN(c2ccccn2)CC1	i	.	.	.
O=S(=O)(c1ccc(Cl)cc1)n1cnc2ccccc21	i	0.52	.	.
CC(C)(C)c1nc2c(C#N)c(-c3ccc(Cl)cc3)ccn2n1	i	.	.	.
COc1ccc(-n2ncc3c2CC(C)(C)CC3NC(=O)CCCN2CCCC2=O)cc1 (centres undefined)	i	.	.	.
CCn1c(CNc2ccc(Cl)cc2)nnc1SCC(=O)OC1CCCCC1	i	0.06	71%*	i
CCC(=O)c1ccc(OCC(O)CNCc2ccc(F)cc2)cc1 (centres undefined)	i	0.66	.	.
COc1cc(NC(=O)C2CCC(=O)N2S(=O)(=O)c2ccc(C)cc2)cc(OC)c1 (centres undefined)	i	.	.	.
O=C(NCc1nnc2c(C(F)(F)F)cc(Cl)cn12)c1ccc2c(c1)OCO2	i	0.8	.	.
CC(C)c1ccc(C(C)NCCS(=O)(=O)c2ccc(Cl)cc2)cc1 (centres undefined)	i	.	56%*	i
COc1ccc(Nc2ncnc3ccccc23)cc1	i	2.4	.	.
CS(=O)(=O)NCCNc1ccc(C(F)(F)F)cc1[N+](=O)[O-]	i	.	.	.
c1ccc(CCN=C2CCCc3c2[nH]c2ccccc32)cc1	i	.	20%*	70%*
CC1CCN(CC(=O)NNC(=O)c2cccc(Br)c2)CC1	i	.	.	.
CCN(CC)c1ccc(/C=C/c2ccc3ccc(OC)cc3[n+]2CC)cc1	-7.6*	-7.6	i	i
CCn1c(Cc2ccc(OC)cc2)nc2ccccc21	i	.	.	.
COc1ccc(CC(=O)N/N=C(\C)c2cccc(NC(=O)C3CC3)c2)cc1	i	2.9	.	.
CCOc1ccc(C(C)=O)cc1CSc1nnnn1-c1ccc(O)cc1	i	.	62%*	i
C=CCn1c(SC/C=C/c2ccccc2)nnc1-c1sc(N)nc1C	i	.	60%*	i
Cc1nc2ccc(Br)cc2c(-c2ccccc2)c1C(=O)O	i	.	.	.
C1CCC(C(CC2CCCCN2)C2CCCCC2)CC1 (centres undefined)	i	.	28%*	72%*
CC1CN(C(=S)c2cccc([N+](=O)[O-])c2)CC(C)O1 (centres undefined)	i	0.06	.	.
